Measured values: PubChem BioAssay (NCATS)
Records with an inconclusive call do not appear. Active and inactive are the calls of the source. Unless noted, calls come from the whole dose curve; as a rule, active = well fitted curve in either direction with a large enough effect (not every such curve was filed as active); inconclusive = small, poorly fitted or top-dose-only effect, or another doubt; inactive = flat fitted curve, though single readings scatter.

Experiments:
[1] = AP1 Signaling Pathway (AID 357); conditions: ME-180 AP-1-bla reporter, EGF-induced, beta-lactamase ratio, 5 h; at 17.2 µM (top of the series) unless noted;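 note: ME-180 reporter cells stimulated with EGF at its EC50 level; % is set by controls: 0 for no effect and ±100 for the full control effect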
Procedure, shortened: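 Cells are seeded overnight, exposed to compound titrations and an EC50 level of EGF for 5 hours at 37 °C, then loaded with CCF4 dye for 2.5 hours. Beta-lactamase activity under the AP-1 element is read as a blue/green ratio.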

[2] = Stat Signaling Pathway (AID 446); conditions: ME-180 SIE beta-lactamase reporter, IL-6 stimulated, 5 h; at 17.2 µM (top of the series) unless noted;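 note: ME-180 cervical cancer cells given 40 pM IL-6 alongside compound; SIE-controlled beta-lactamase reporter measured as 460/530 nm FRET emission ratio; % is set by controls: 0 for no effect and ±100 for the full control effect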
Procedure, shortened: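 Reporter line: ME-180 cervical carcinoma, SIE-beta-lactamase. Treatment: compound with 40 pM IL-6, 5 hrs, 37 C, in low-serum OPTI-MEM with 10 mM HEPES pH 7.3. Detection: 460/530 nm fluorescence.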

[3] = target: Glucocorticoid receptor (Homo sapiens) (UniProt P04150); experiment: GR-GFP Redistribution (AID 450;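 active = compounds whose dose series gives a full or clear partial fitted curve of increased nuclear translocation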; note: potency is the fitted concentration of half-maximal effect)
[4] = target: Glucocorticoid receptor (Homo sapiens) (UniProt P04150); experiment: GR-EFC Redistribution (AID 451; calls by dose curve; note: potency is the fitted concentration of half-maximal effect); conditions: CHO-K1 GR-EFC translocation, beta-gal luminescence, 2 h
Procedure, shortened: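 Translocation of GR-ED fusion to nuclear EA restores b-gal, read by luminescence after 1 h room-temperature detection. Engineered CHO-K1 biosensor cells, 1,000/well, exposed 2 h at 37 C to titrations up to 46 uM final.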

[5] = target: Mitogen-activated protein kinase 10 (Mus musculus) (UniProt Q61831); experiment: JNK3 AlphaScreen Assay (AID 530);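 note: kinase came from lysate of stimulated human HepG2 cells; signal reports phosphorylation of biotinylated GST-cJun 1-79 at Ser73 with 10 µM ATP; % is set by controls: 0 for no effect and ±100 for the full control effect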
Procedure, shortened: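 Room-temperature AlphaScreen kinase assay; pre-activated HepG2 lysate as JNK3 source, biotin-GST-cJun(1-79) substrate, 10 uM ATP, compound 15 min preincubation.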

[6] = target: 3',5'-cyclic-AMP phosphodiesterase 4B (Homo sapiens) (UniProt Q07343); experiment: qHTS Assay for Inhibitors of PDE-IV (AID 607; active = well fitted activation curve with a large enough effect in the main read-out, with a control signal flat, not every such curve was filed as active; note: % of control where 0% means no effect)
Procedure, shortened: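 Cell-based read-out of cAMP via a modified cyclic nucleotide-gated channel and membrane potential dye (535/590 nm) in HEK293 cells expressing PDE4 endogenously. Compounds tested up to 22.9 uM final; 100 uM RO 20-1724 reference.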

[7] = target: Cytochrome P450 3A4 (Homo sapiens) (UniProt P08684); experiment: qHTS Assay for Inhibitors and Substrates of Cytochrome P450 3A4 (AID 884; active = well fitted curve in the direction sought with a large enough effect; an effect the other way counts as inactive or inconclusive; note: potency is the fitted concentration of half-maximal effect; nearly all actives have a fitted effect of over 50% in size)
Procedure, shortened: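 20 nM human CYP3A4 with 25 uM Luciferin-PPXE (at KM) in 200 mM KPO4, preincubated 10 min with compound; NADPH regeneration started a 60 min RT reaction. Luciferin detected by luminescence, normalized to 57 uM ketoconazole as full inhibition.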

[8] = target: Cytochrome P450 3A4 (Homo sapiens) (UniProt P08684); experiment: qHTS Assay for Activators of Cytochrome P450 3A4 (AID 885; active = well fitted curve in the direction sought with a large enough effect; an effect the other way counts as inactive or inconclusive; note: nearly all actives have a fitted effect of over 65% in size)
Procedure, shortened: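 Signal was normalized against complete inhibition by 57 uM ketoconazole. The reaction used 20nM CYP3A4 with 25uM Luciferin-PPXE, 10-min compound preincubation and a 60-min NADPH-supported step at RT.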

[9] = target: Cytochrome P450 2C19 (Homo sapiens) (UniProt P33261); experiment: qHTS Assay for Inhibitors and Substrates of Cytochrome P450 2C19 (AID 899; active = well fitted curve in the direction sought with a large enough effect; an effect the other way counts as inactive or inconclusive; note: potency is the fitted concentration of half-maximal effect; nearly all actives have a fitted effect of over 60% in size)
Procedure, shortened: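 Luminescence readout of luciferin formed from 10uM Luciferin-H EGE (KM level) by 5 nM CYP2C19 in 50mM KPO4. 60 min NADPH-driven reaction at 37C after 10 min compound preincubation; data scaled to 57uM ketoconazole inhibition.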

[10] = target: Tyrosyl-DNA phosphodiesterase 1 (Homo sapiens) (UniProt Q9NUW8); experiment: Confirmation Assay for Inhibitors of Tyrosyl-DNA Phosphodiesterase (TDP1) (AID 489007; active = well fitted curve in the direction sought with a large enough effect; an effect the other way counts as inactive or inconclusive; note: potency is the fitted concentration of half-maximal effect; nearly all actives have a fitted effect of over 40% in size); conditions: recombinant human TDP1 enzymatic activity, dose-response
Procedure, shortened: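 Confirmation of primary-screen follow-ups in a qHTS format. Substrate cleavage by Tdp1 (1 nM) of a 3'-phosphotyrosine-FITC, 5'-biotin oligo (15 nM) was monitored as decreased AlphaScreen signal after a 5 min room-temperature reaction.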

[11] = target: Tumor susceptibility gene 101 protein (Homo sapiens) (UniProt Q99816); experiment: qHTS Assay for Iinhibitors of HIV-1 Budding by Blocking the Interaction of PTAP/TSG101: Hit Validation (AID 651600; active = well fitted curve in the direction sought with a large enough effect; an effect the other way counts as inactive or inconclusive; note: potency is the fitted concentration of half-maximal effect; nearly all actives have a fitted effect of over 70% in size)
Procedure, shortened: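 Tsg101 binding domain 10 uM + FITC-PTAP peptide 50 nM (final), 10 mM HEPES pH 7.5/0.15 M NaCl/0.01% Tween 20/3 mM EDTA/0.1 mM TCEP; 20 min RT; FP read, FITC filters.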

[12] = target: Cytochrome P450 2D6 (Homo sapiens) (UniProt P10635); experiment: qHTS Assay for Inhibitors and Substrates of Cytochrome P450 2D6 (AID 891; active = well fitted curve in the direction sought with a large enough effect; an effect the other way counts as inactive or inconclusive;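 note: luciferin methyl ether substrate demethylated by CYP2D6 with NADPH regeneration; % is set by controls: 0 for no effect and ±100 for the full control effect; nearly all actives have a fitted effect of over 60% in size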)
Procedure, shortened: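 Human CYP2D6 (5 nM) with 30 uM Luciferin-ME EGE (at Km) in 100 mM KPO4, compound preincubated 10 min, then NADPH regeneration system for 60 min at room temperature. Luciferin read by luminescence; normalized to 1.43 uM quinidine.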

[13] = target: Guanine nucleotide-binding protein G(i) subunit alpha-1 (Homo sapiens) (UniProt P63096); experiment: qHTS Assay for Inhibitors of RGS12 GoLoco Motif Activity (Green Fluorophore) (AID 879; active = well fitted curve in the direction sought with a large enough effect; an effect the other way counts as inactive or inconclusive;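 note: 0% = labeled peptide with Gαi1 and full inhibition = labeled peptide alone without protein; negative values mean loss of peptide binding seen as reduced polarization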)
Procedure, shortened: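 Fluorescence polarization assay: 50 nM Gαi1 with 10 nM FITC-labeled RGS12 GoLoco peptide in 10 mM Tris pH 7.5, 150 mM NaCl, 0.1 mM GDP, 0.05% NP40, 10 min at room temperature with compound.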

[14] = Confirmation and Secondary Assay for Modulators of Hemoglobin Beta Chain Splicing at IVS2 654 locus (AID 910; active = well fitted curve in the direction sought with a large enough effect; an effect the other way counts as inactive or inconclusive;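 note: HeLa cells stably carrying EGFP split by mutant beta-globin IVS2-654 intron; per-well total GFP intensity by laser scanning cytometry after 2-day treatment; % of control where 0% means no effect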)
Procedure, shortened: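 Readout: per-well total peak green fluorescence (488 nm ex, 500–520 nm em) from objects 5–250 µm, reflecting correct splicing of an EGFP-654 reporter. Compounds were applied for 2 days at 37 °C to overnight-plated HeLa EGFP-654 cells; controls were DMSO and 500 nM IVS2-654 PNA.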

[15] = target: Muscarinic acetylcholine receptor M1 (Rattus norvegicus) (UniProt P08482); experiment: qHTS Assay for Antagonists of Acetylcholine Muscarinic M1 Receptor: Measurement of IP-One Response (AID 944; active = well fitted curve in the direction sought with a large enough effect; an effect the other way counts as inactive or inconclusive; note: nearly all actives have a fitted effect of over 75% in size)
Procedure, shortened: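 Steps: plate transfected CHO-M1 cells overnight; add test compound, 10 min; add carbachol (200 nM, EC80) in stimulation buffer with LiCl; incubate 30 min; add labelled IP1 tracer and anti-IP1 antibody in lysis buffer; read HTRF after 10 min.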

[16] = target: Pyruvate kinase (Leishmania mexicana) (UniProt Q27686); experiment: qHTS Validation Assay for Inhibitors of Leishmania Mexicana Pyruvate Kinase (AID 945; active = well fitted curve in the direction sought with a large enough effect; an effect the other way counts as inactive or inconclusive;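 note: 0% = DMSO only neutral control wells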)
Procedure, shortened: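 Compounds are tested as eight-point concentration series. Reactions contain 0.2 nM LmPYK E451W, 0.5 mM PEP, 0.1 mM ADP, 7 mM MgCl2 and 50 mM KCl at pH 7.2, run 1 h at room temperature, then read by PKLight luminescence.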

[17] = target: Pyruvate kinase PKM (Homo sapiens) (UniProt P14618); experiment: qHTS Assay for Activators of Human Muscle Pyruvate Kinase (AID 954; active = well fitted curve in the direction sought with a large enough effect, not every such curve was filed as active;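 note: 0% = uninhibited enzyme and -100% = no enzyme or full thiadiazolimine inhibition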)
Procedure, shortened: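 Human PKM2 activity is measured as ATP generation, detected by luciferase-coupled luminescence. The enzyme (0.1 nM) acts on 0.5 mM PEP and 0.1 mM ADP for 1 h at ambient temperature; data are normalized to uninhibited and full-inhibition wells.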

[18] = target: Alpha-galactosidase A (Homo sapiens) (UniProt P06280); experiment: Counterscreen for Glucocerebrosidase Inhibitors: qHTS Assay for Human alpha-Galactosidase at pH 4.5 (AID 992; active = well fitted curve in the direction sought with a large enough effect; an effect the other way counts as inactive or inconclusive; note: 0% is about no effect)
Procedure, shortened: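 Quantitative HTS: compounds tested from 0.7 nM up to 77 uM against 2 nM enzyme with 80 uM 4-MU alpha-D-galactopyranoside. The 20 min room-temperature reaction is stopped with 1M NaOH/1M glycine, pH 10.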

[19] = target: alpha-glucosidase (Oryza sativa, rice) (UniProt Q653V4); experiment: Counterscreen for Glucocerebrosidase Inhibitors: qHTS Assay for Rice alpha-Glucosidase at pH 5.0 (AID 997; active = well fitted curve in the direction sought with a large enough effect; an effect the other way counts as inactive or inconclusive;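 note: 0% = full activity with enzyme and -100% = basal without enzyme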)
Procedure, shortened: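 Rice alpha-glucosidase (4 nM final) with 400 uM 4-methylumbelliferyl-alpha-D-glucopyranoside in citrate buffer pH 5.0, 20 min at room temperature, stopped at pH 10; fluorescence 365/440 nm, compounds 0.7 nM–77 uM, AC50 from Hill fits.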

[20] = qHTS for Inhibitors of the vitamin D receptor (VDR): Hit Validation using a Texas Red Assay (AID 602201; active = well fitted curve in the direction sought with a large enough effect; an effect the other way counts as inactive or inconclusive; note: potency is the fitted concentration of half-maximal effect); conditions: VDR coregulator binding, Texas Red fluorescence polarization; agonist-bound VDR ligand-binding domain
Procedure, shortened: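 After a 2-hour room-temperature incubation, polarization of Texas-Red emission was read (Ex 595 nm/Em 615 nm). Final mix contained 7 nM Texas Red, 1.5 uM VDR-LBD and LG19078.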

3',5'-cyclic-AMP phosphodiesterase 4B (Homo sapiens), sequence (Q07343 whole entry, looked up): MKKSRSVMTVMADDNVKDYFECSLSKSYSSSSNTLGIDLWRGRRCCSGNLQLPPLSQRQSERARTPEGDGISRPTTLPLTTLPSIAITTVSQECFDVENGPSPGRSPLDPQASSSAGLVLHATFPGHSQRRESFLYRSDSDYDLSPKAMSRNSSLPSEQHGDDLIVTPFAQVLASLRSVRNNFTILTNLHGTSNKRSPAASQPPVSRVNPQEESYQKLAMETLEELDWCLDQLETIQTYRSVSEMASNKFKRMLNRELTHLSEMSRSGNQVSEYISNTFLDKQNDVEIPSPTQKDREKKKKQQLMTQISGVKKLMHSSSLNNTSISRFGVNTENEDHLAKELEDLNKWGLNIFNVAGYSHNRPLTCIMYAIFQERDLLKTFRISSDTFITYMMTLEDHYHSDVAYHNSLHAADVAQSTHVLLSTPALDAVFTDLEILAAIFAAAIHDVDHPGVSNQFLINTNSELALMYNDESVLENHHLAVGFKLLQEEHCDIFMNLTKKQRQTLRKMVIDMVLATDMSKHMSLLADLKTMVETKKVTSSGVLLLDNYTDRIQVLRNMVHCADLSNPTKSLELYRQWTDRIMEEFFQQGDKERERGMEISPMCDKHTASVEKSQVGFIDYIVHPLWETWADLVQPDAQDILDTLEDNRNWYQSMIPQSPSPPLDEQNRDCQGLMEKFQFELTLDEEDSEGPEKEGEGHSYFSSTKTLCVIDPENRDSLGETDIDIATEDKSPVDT
Glucocorticoid receptor (Homo sapiens), sequence (P04150 whole entry, looked up, the tested form may be a part): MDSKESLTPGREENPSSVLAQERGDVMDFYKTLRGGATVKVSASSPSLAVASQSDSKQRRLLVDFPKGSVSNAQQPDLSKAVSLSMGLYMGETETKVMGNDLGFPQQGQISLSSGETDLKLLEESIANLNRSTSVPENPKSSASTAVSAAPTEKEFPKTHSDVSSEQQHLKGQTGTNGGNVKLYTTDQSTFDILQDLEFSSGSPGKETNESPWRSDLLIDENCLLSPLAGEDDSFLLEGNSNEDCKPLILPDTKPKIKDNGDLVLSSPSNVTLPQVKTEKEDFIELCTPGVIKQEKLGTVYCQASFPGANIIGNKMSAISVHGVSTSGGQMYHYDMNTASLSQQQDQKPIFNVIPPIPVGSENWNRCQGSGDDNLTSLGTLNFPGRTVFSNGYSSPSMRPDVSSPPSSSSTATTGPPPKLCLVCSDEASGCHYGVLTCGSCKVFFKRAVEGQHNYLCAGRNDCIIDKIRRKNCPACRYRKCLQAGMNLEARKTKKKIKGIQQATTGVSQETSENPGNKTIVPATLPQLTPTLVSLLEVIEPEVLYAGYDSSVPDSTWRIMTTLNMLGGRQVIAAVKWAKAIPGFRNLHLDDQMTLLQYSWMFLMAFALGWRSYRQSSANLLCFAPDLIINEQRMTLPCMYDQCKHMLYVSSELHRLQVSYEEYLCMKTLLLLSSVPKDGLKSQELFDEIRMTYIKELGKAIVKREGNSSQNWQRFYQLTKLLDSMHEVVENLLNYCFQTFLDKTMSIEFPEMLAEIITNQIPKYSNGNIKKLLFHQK
Cytochrome P450 2C19 (Homo sapiens), sequence (P33261 whole entry, looked up): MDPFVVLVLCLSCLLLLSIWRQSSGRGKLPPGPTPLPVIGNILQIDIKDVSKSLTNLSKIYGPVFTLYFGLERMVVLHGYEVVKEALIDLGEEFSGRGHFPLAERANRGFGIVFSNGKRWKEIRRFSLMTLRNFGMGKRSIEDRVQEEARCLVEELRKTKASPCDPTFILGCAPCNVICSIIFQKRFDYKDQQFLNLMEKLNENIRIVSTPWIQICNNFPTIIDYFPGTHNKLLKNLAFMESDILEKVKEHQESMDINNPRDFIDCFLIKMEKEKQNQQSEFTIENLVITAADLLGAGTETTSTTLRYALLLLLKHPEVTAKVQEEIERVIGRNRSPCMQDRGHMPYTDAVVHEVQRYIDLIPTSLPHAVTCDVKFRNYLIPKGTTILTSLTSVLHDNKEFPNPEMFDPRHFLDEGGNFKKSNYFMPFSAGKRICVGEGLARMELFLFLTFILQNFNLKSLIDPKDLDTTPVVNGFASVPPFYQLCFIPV
Cytochrome P450 3A4 (Homo sapiens), sequence (P08684 whole entry, looked up): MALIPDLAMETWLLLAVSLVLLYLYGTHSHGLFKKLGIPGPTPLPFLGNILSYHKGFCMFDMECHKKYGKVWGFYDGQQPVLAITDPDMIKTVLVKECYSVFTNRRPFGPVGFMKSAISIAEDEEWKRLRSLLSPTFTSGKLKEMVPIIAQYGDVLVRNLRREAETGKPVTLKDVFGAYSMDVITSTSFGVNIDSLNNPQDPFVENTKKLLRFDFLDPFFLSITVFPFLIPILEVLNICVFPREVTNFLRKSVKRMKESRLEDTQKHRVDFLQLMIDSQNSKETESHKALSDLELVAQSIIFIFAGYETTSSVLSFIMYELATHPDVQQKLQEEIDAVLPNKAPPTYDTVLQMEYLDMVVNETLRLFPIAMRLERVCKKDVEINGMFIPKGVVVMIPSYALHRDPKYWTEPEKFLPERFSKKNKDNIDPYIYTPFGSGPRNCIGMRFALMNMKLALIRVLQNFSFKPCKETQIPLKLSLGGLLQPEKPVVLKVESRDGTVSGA
Cytochrome P450 2D6 (Homo sapiens), sequence (P10635 whole entry, looked up): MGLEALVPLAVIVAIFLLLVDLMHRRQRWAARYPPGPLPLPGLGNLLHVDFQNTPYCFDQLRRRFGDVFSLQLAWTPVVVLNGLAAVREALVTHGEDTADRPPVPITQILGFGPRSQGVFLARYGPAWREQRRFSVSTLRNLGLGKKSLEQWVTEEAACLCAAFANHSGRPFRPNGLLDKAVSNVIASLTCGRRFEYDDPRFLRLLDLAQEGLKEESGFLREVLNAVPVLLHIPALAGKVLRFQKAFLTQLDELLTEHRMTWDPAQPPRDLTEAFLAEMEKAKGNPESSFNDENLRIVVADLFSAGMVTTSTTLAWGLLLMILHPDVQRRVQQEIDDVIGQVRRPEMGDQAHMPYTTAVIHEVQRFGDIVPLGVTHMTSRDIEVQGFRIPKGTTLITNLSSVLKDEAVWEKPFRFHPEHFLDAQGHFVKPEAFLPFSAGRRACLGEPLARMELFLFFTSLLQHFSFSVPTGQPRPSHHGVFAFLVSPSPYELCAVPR
Guanine nucleotide-binding protein G(i) subunit alpha-1 (Homo sapiens), sequence (P63096 whole entry, looked up): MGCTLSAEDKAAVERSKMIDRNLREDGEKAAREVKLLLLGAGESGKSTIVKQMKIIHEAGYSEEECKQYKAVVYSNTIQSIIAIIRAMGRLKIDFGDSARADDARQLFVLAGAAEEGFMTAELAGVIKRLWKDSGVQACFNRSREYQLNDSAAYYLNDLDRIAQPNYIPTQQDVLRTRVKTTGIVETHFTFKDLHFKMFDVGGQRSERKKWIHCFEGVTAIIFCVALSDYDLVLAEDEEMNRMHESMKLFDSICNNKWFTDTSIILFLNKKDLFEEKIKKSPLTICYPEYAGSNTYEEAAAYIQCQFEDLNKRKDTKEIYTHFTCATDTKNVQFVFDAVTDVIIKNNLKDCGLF
Alpha-galactosidase A (Homo sapiens), sequence (P06280 whole entry, looked up): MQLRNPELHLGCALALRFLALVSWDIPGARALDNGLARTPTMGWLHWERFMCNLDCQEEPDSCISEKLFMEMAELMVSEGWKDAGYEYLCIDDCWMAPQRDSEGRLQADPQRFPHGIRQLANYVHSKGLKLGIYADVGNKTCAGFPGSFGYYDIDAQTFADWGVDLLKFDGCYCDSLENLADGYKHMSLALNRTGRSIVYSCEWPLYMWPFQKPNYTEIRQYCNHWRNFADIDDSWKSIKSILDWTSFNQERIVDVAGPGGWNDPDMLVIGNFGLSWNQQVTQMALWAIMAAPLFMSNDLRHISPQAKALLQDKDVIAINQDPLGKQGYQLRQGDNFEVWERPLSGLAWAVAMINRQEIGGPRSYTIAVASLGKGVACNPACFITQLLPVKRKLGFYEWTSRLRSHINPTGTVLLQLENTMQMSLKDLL
Tyrosyl-DNA phosphodiesterase 1 (Homo sapiens), sequence (Q9NUW8 whole entry, looked up): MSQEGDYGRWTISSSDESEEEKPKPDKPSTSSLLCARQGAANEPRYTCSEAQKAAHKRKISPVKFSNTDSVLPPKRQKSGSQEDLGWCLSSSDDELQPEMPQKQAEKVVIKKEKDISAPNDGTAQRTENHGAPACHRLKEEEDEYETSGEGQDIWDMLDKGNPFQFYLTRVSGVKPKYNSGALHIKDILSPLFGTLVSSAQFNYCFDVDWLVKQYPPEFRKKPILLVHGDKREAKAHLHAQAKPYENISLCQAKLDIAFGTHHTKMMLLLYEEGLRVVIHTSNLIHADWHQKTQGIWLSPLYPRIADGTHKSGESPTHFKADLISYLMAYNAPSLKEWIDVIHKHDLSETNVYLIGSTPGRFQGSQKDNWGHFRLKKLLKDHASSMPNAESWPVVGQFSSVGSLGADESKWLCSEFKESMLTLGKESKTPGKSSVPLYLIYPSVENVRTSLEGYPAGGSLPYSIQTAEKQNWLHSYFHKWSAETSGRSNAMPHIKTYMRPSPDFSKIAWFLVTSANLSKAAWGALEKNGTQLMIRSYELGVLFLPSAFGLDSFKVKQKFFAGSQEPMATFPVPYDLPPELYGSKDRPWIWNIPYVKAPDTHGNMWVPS
Muscarinic acetylcholine receptor M1 (Rattus norvegicus), sequence (P08482 whole entry, looked up): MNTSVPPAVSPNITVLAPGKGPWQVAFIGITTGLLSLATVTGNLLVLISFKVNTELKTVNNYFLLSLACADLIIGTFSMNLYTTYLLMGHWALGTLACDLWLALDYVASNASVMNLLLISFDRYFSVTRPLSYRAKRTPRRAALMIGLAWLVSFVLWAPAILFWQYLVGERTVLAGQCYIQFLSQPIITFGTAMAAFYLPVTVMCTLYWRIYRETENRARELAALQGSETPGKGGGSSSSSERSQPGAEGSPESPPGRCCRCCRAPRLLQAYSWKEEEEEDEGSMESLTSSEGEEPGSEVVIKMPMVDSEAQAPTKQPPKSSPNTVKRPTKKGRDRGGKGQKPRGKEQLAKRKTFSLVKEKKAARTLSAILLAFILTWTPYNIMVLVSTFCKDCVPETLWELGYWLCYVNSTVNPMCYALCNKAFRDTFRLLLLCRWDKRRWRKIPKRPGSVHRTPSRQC

CCOC(=O)c1[nH]c2ccc(OC)cc2c1NC(=O)CCN1CCN(Cc2ccccc2)CC1
inactive: activity change, negative = inhibition [1] -6.55% | activity, negative = inhibition [2] 4.87% | Potency [3] > 20.6 µM

NC(=O)/C(=C\c1ccncc1)c1cccc2ccccc12
inactive: activity change, negative = inhibition [1] -11.2% [at 7.69 µM] | activity, negative = inhibition [2] -3.8% [at 7.69 µM] | Potency [3] > 46 µM | Potency [4] > 9.22 µM | activity change, negative = inhibition [5] 1.18% [at 11.4 µM] | Potency [6] | activity change, positive = activation [8] -72.7% [at 11.4 µM]
active: Potency [7] 3.16 µM | Potency [9] 2.51 µM

Cc1ccc(-n2c(=O)c3c4c(sc3n3c(C)nnc23)COC(C(C)C)C4)cc1 (stereo not given)
inactive: activity change, negative = inhibition [1] -7.34% | activity, negative = inhibition [2] -0.5% | Potency [3] > 20.6 µM

CN1CCN(c2nc3c(c(=O)n(C)c(=O)n3C)n2Cc2cccc3ccccc23)CC1
inactive: activity change, negative = inhibition [1] -9.31% | activity, negative = inhibition [2] -2.69% | Potency [3] > 20.6 µM

C[N+](C)(C)CCN(Cc1cccs1)c1ccccn1
inactive: activity change, negative = inhibition [1] -6.68% [at 7.69 µM] | activity, negative = inhibition [2] -4.68% [at 7.69 µM] | Potency [3] > 46 µM | Potency [4] > 9.22 µM | activity change, negative = inhibition [5] 0.454% [at 11.4 µM] | Potency [6]

O=C1c2ccccc2-c2onc3ccc(NCc4ccco4)c1c23
active: Potency [10] 7.08 µM | Potency [11] 1.63 µM
inactive: activity change, negative = inhibition [1] -13% | activity, negative = inhibition [2] -1.03% | Potency [3] > 20.6 µM

Cn1c(OCc2cccnc2)nc2c1c(=O)n(Cc1ccc(Br)cc1)c(=O)n2C
inactive: activity change, negative = inhibition [1] -26.8% | activity, negative = inhibition [2] -27.6% | Potency [3] > 20.6 µM

Cn1nnc2c(sc3nc(N4CCOCC4)c4c(c32)CCCC4)c1=O
inactive: activity change, negative = inhibition [1] -0.625% | activity, negative = inhibition [2] -0.897% | Potency [3] > 20.6 µM

Clc1ccc([C@@H](c2ccccc2Cl)C(Cl)Cl)cc1
inactive: activity change, negative = inhibition [1] -7.25% [at 38 µM] | activity, negative = inhibition [2] 2.17% [at 38 µM] | Potency [3] > 46 µM | Potency [4] > 46 µM | Potency [12]
active: Potency [9] 0.631 µM

CNC(=O)Nc1cccc(NC(=O)NC)n1
inactive: activity change, negative = inhibition [1] 13% | activity, negative = inhibition [2] 0.623% | Potency [3] > 20.6 µM

CCOc1ccc2c(C)nc(NC3=NC(C)(C)C=C(C)N3)nc2c1
inactive: activity change, negative = inhibition [1] 26.3% | activity, negative = inhibition [2] 25.6% | Potency [3] > 20.6 µM

Nc1ccn([C@@H]2O[C@@H](CO)[C@@H](O)[C@H]2O)c(=O)n1
inactive: activity change, negative = inhibition [1] 10.7% [at 38 µM] | activity, negative = inhibition [2] 19% [at 38 µM] | Potency [3] > 46 µM | Potency [4] > 46 µM | Potency [5] | Potency [6] | outcome [13] | Potency [14] | Potency [15] | Potency [16] | outcome [17] | outcome [18] | outcome [19]

Cc1cc(C)n(CC2CC(=O)N(c3ccc(F)c(Cl)c3)C2=O)n1 (stereo not given)
inactive: activity change, negative = inhibition [1] -5.28% | activity, negative = inhibition [2] -2.55% | Potency [3] > 20.6 µM

O=C(CCN1CCc2ccccc2CC1)c1ccc2c(c1)OCCO2
inactive: activity change, negative = inhibition [1] -22% | activity, negative = inhibition [2] 12.8% | Potency [3] > 20.6 µM
active: Potency [20] 10 µM

COc1cc2c(C(=O)N3CCN(c4ccccc4)CC3)c(C)oc2cc1Br
inactive: activity change, negative = inhibition [1] 3.59% | activity, negative = inhibition [2] -12.8% | Potency [3] > 20.6 µM
